High-throughput results deposited in PubChem by several laboratories.
A selection: hits, their analogues and other compounds. The true share with any hit is near 28%.
CYP2C19 inh: human CYP2C19 inhibition; AID 778; P33261; CYP2C19 Supersomes, luciferin-H EGE luminescence, 30 min; 96,000 tested, 21% active; inhibition, % at 5 µM;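 active means CYP2C19 inhibition above a set limit at 5 µM in the primary screen, cut at about 50% in these data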
Target sequence (P33261 whole entry, looked up): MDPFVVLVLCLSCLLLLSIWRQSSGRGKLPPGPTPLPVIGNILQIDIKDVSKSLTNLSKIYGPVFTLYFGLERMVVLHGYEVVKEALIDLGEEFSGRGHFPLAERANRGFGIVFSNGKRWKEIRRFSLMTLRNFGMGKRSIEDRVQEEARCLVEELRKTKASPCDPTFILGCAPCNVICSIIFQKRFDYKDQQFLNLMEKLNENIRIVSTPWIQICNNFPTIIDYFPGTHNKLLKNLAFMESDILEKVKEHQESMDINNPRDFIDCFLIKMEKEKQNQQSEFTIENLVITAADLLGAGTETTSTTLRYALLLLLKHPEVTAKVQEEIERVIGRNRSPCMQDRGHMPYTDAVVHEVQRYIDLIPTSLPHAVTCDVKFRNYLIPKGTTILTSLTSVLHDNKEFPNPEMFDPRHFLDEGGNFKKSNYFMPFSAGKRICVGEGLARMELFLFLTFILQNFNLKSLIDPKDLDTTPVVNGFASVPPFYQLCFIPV
CYP2C9 inhib: blocks human cytochrome P450 2C9. P11712. CYP2C9 Supersomes, luciferin-H conversion, luminescence. 96,000 tested, 20% active. inhibition, % at 5 µM. AID 777;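 active means blocking of liver enzyme CYP2C9 beyond about 50% at 5 µM, limit read from the data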
CYP2C9 act: activators of human CYP2C9 | activation factor at 5 µM | AID 1024 | 96,000 tested, 1.4% active | recombinant CYP2C9, luciferin-H conversion, luminescence; stronger effect = higher value; factor 1 = untreated enzyme, 0 = blocked | P11712;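 active means activation factor of 2 or more for CYP2C9 at a 5 µM dose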
CYP2C19 act: increases human CYP2C19 enzyme activity | recombinant CYP2C19, luciferin-H EGE luminescence; stronger effect = higher value; 0 = fully inhibited enzyme, 1 = untreated enzyme | 96,000 tested, under 10 active | activation factor at 5 µM | P33261;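 active means activation factor of at least 2 at 5 µM in the primary screen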
D1 allo mod: allosterically modulates the human D1 dopamine receptor; HEK293 D1, CRE-luciferase, dopamine EC30 potentiation; actives deviate in either direction; P21728; 58,000 tested, 5.9% active; B-score at 10 µM;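 active means luminescence count or its row- and column-corrected plate score outside the 99.7% band of the plate's sample wells, on either side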
DAT uptake mod: changed human dopamine transporter uptake under cocaine IC80. Q01959. LLC-PK1 hDAT cells, [14C]-dopamine uptake with cocaine IC80; actives deviate in either direction. B-score at 10 µM. 110,000 tested, 1.3% active. AID 449768;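 active means Z score or B-score, a plate-position-corrected score, falls beyond the plate's 99.7% confidence bounds, in either direction; inactive means both scores lie inside the 99.7% bounds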
Each line names hits and unclear results; the compound was inactive in the other large screens.

COC(=O)CN(c1ccccc1OC)S(=O)(=O)c1ccccc1	none
O=C(Oc1ccc(-n2cnnn2)cc1)c1ccco1	none
CSc1cc(C)nc(NC(C)=O)n1	none (no result: D1 allo mod)
Cc1cc2c(c(=O)n1CCCn1ccnc1)C(c1ccco1)C(C#N)=C(N)O2 (stereo not drawn)	CYP2C19 inh 76.4, CYP2C9 inhib 100.4
CC(C)C1C(=O)NC(=S)N1S(=O)(=O)c1ccc(C(C)(C)C)cc1 (stereo not drawn)	none (no result: D1 allo mod)
CC(C)N(Cc1nc(-c2ccccc2)no1)S(=O)(=O)c1ccccc1	CYP2C19 inh 58.4, CYP2C9 inhib 67.5
O=C(Nc1ccc2c(c1)CCC2)c1cnccn1	CYP2C19 inh 68.1
CCc1nnc(NC(=O)CSc2nccn2-c2cc(C)cc(C)c2)s1	CYP2C9 inhib 58
Cc1nn(C)c2ncc(C(=O)c3cc(F)ccc3O)cc12	CYP2C19 inh 95, CYP2C9 inhib 68 (no result: D1 allo mod)
CCOC(=O)C1CCCN(c2c(NCCc3ccc(S(N)(=O)=O)cc3)c(=O)c2=O)C1 (stereo not drawn)	none (no result: D1 allo mod)
COC(=O)CSc1nnc(-c2ccc(S(=O)(=O)N3CCCCC3)cc2)o1	CYP2C9 inhib 64
CCOC(=O)c1ccc(Nc2nc(C)cc(C)c2C#N)cc1	none
COCc1cc(C)nc2sc(C(=O)OC(C)C)c(N)c12	CYP2C19 inh 85, CYP2C9 inhib 72
COc1cccc(/C=N/NC(=O)CSCC(=O)Nc2ccccc2)c1O	none (no result: D1 allo mod)
CCCC(=O)Nc1ccc(-c2nc3cc(C)c(C)cc3o2)c(O)c1	none
COC(=O)C1C2C=CC(C3CC23)C1C(=O)OCC(=O)c1ccccc1 (stereo not drawn)	CYP2C19 inh 95, CYP2C9 inhib 57 (no result: D1 allo mod)
Cc1ccc(SCc2[nH]nc3c2C(c2ccco2)C(C#N)=C(N)O3)cc1 (stereo not drawn)	none
CC(C)CCn1cnc2c(c1=O)c1nc3ccccc3nc1n2Cc1ccc2c(c1)OCO2	none
Cc1[nH]n(-c2ccccc2)c(=O)c1CCOC(=O)c1cccc(C(F)(F)F)c1	CYP2C19 inh 78.2 (no result: D1 allo mod)
CCOC(=O)C1=C(C)N=C2SC(C)C(=O)N2C1c1ccc(OCC)c(OCC)c1 (stereo not drawn)	CYP2C19 inh 54, CYP2C9 inhib 61
C#CCNC(=O)C1=C[C@@H](c2ccc(C(F)(F)F)cc2)[C@H](CCCO)[C@@H](OCC)O1	none (no result: CYP2C19 inh, CYP2C9 inhib, CYP2C9 act, CYP2C19 act, D1 allo mod)
COC(=O)c1cccc(NC(=O)C2C3CCC(C3)C2C(=O)O)c1 (stereo not drawn)	none
Cc1cc(NC(=O)CSc2ccc3nnc(-c4ccc(F)cc4)n3n2)no1	none
COc1cc2nc(CN3CCN(c4ncc(C(F)(F)F)cc4Cl)CC3)[nH]c(=O)c2cc1OC	none (no result: DAT uptake mod)
O=C(CN(Cc1ccccc1)S(=O)(=O)c1ccc2c(c1)OCCO2)Nc1ccc2c(c1)OCCO2	CYP2C9 inhib 96
O=C1c2ccccc2C(=O)N1c1ccc(Cl)cn1	none (no result: D1 allo mod)
CC1CCc2sc(C(=O)NCc3ccc(F)cc3)cc2C1 (stereo not drawn)	none (no result: D1 allo mod)
CC(C)c1nnc(SCC(=O)Nc2ccc3c(c2)OCO3)n1C	none (no result: CYP2C19 inh, CYP2C9 inhib, CYP2C9 act, CYP2C19 act, D1 allo mod)
O=C(CN1CCN(S(=O)(=O)c2ccc(Br)cc2)CC1)Nc1ccc(F)cc1	none
CCOc1cc(-c2noc(N)c2C#N)cc(OCC)c1OCC	CYP2C9 inhib 53 (no result: D1 allo mod, DAT uptake mod)
CC(=O)c1cccc(NC(=O)Cc2ccc3c(c2)CCCC3)c1	CYP2C9 act 2.6 (no result: D1 allo mod)
O=C(Nc1ccc(Cl)cc1)NC1CCCCC1Cc1ccco1 (stereo not drawn)	CYP2C9 inhib 59.4 (no result: D1 allo mod)
O=C(CSCc1ccc(Br)cc1)N1CCOCC1	CYP2C19 inh 94
CCCCNc1c([N+](=O)[O-])cc(C)cc1[N+](=O)[O-]	none (no result: D1 allo mod)
CCCCOc1ccc(C(=O)NC)cc1	none
O=c1[nH]c2ccccc2nc1Cc1ccccc1	CYP2C19 inh 55.5
O=C(C(NS(=O)(=O)c1cccs1)c1ccccc1)N1CCN(c2ccccc2F)CC1 (stereo not drawn)	CYP2C19 inh 68.8, CYP2C9 inhib 56.3 (no result: D1 allo mod)
COc1ccc(-c2noc(C(C)n3nc(C)c([N+](=O)[O-])c3C)n2)cc1OC (stereo not drawn)	CYP2C9 inhib 59 (no result: D1 allo mod)
COC(=O)c1ccc(-n2nnnc2SCC(=O)NCc2cccc(C(=O)O)c2)cc1	none
Cc1cc(NC(=O)c2cccc(COc3ccc(Br)cc3)c2)no1	none (no result: D1 allo mod)
Cc1ccc(C(c2nnnn2CCc2ccccc2)N2CCC(C)CC2)cc1 (stereo not drawn)	none (no result: CYP2C19 inh, CYP2C9 inhib, CYP2C9 act, CYP2C19 act, D1 allo mod)
COc1ccc(N(CC(=O)N/N=C/c2ccco2)S(=O)(=O)c2ccccc2)cc1	CYP2C19 inh 60.2 (no result: D1 allo mod)
